High-throughput results: PubChem, National Center for Advancing Translational Sciences (NCATS)
IL-1B inflam inh: inhibitors of inflammasome signaling (IL-1 beta secretion); THP-1 LPS/ATP IL-1B secretion, AlphaLISA, 16 h; stronger effect = lower value; activity change, % at 57.5 µM; 360,000 compounds, 4.7% hits; in the data active means activity change below about -50%; inconclusive means mostly about -30% to -49%
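Secreted IL-1B measured by AlphaLISA bead assay after 16 h compound exposure of THP-1 cells; compounds (final up to 57.5 uM) added 1 h before LPS (250 ng/mL) and ATP (1.25 mM) stimulation; lower signal means less secretion.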
TDP1 cell CPT: growth inhibition of DT40 Tdp1-/-;hTDP1 cells with camptothecin (screen for TDP1 inhibitors); chicken DT40 Tdp1-/-;hTDP1 cells + 20 nM CPT, ATP luminescence, 48 h; Potency, µM (series often up to 46.2 µM), usual class: inhibitors; 420,000 compounds, 12% hits; AID 686979; further: nearly all actives have a fitted effect of over 55% in size
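Chicken DT40 Tdp1-/- cells stably complemented with human TDP1 were seeded at 400 cells/well in medium containing 20 nM camptothecin, exposed to pin-transferred compounds, and grown at 37 °C for at least 48 hr. Viability was read as ATP luminescence.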
HT1080 IDH1KD tx: HT-1080 IDH1 knockdown cell toxicity (counter line); 360,000 compounds, 2% hits; HT-1080 IDH1 knockdown viability, ATP luminescence, 48 h; Potency, µM (series often up to 46.1 µM), most hits filed as cytotoxic
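Knockdown cells (IDH1KD HT-1080) received compounds 2 h after plating at 750 cells/well and were kept 48 h at 37 °C in 5% FBS RPMI. A CellTiter-Glo luminescence read gave % activity for curve fitting.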
HT1080-NT tox: kills 2HG-producing HT-1080-NT fibrosarcoma cells. 360,000 compounds, 1.6% hits. Potency, µM (highest dose often 46.1 µM), most hits filed as cytotoxic. HT-1080-NT fibrosarcoma viability, CellTiter-Glo ATP luminescence, 48 h;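 further: NT is the 2HG producing partner of a matched IDH1 knockdown line; nearly all actives have a fitted effect of over 55% in size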
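A 48-hour cytotoxicity screen used HT-1080-NT cells plated 2 hours before compound delivery. ATP-based CellTiter-Glo luminescence measured viability, normalized to DMSO and no-cell controls.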
TDP1 cell noCPT: qHTS for Inhibitors of human tyrosyl-DNA phosphodiesterase 1 (TDP1): qHTS in cells in absence of CPT. DT40 Tdp1-/- hTDP1 cells, no CPT, ATP luminescence, 48 h. Potency, µM (titrated, usually from 46.2 µM), hits mostly inhibitors. 420,000 compounds, 15% hits. AID 686978, 2013; further: nearly all actives have a fitted effect of over 55% in size
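DT40 Tdp1-/-;hTDP1 cells, no CPT (DMSO vehicle only), 400 cells/well; compounds pin-transferred; ≥48 hr, 37 °C; CellTiter-Glo 30 min RT dark, luminescence read.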
Numbers stand for hits; - = inactive; ? = inconclusive; . = not tested or not shown; ! = a repeat was not active; [ ] = remark or other dose. Most compounds without a hit are left out; they make up all but 19% or so of the library. Unless noted, the call rests on the fitted dose curve; in most records, active means well fitted curve in the direction sought with a large enough effect; inconclusive means small, poorly fitted or top-dose-only effect, or another doubt; inactive means no such curve, though single readings can be large; an effect the other way counts as inactive or inconclusive.

SMILES | IL-1B inflam inh | TDP1 cell CPT | HT1080 IDH1KD tx | HT1080-NT tox | TDP1 cell noCPT
CCOC(=O)c1cc(-c2ccccc2)sc1NC(=O)C(C)C | - | - | - | - | ?
NC(=O)c1ccccc1NC(=O)/C=C/c1ccc(Cl)cc1 | - | ? | ? | ? | 16.4µM
O=C(Nc1ccc(Oc2ccccc2)nc1)C1CCN(Cc2ccco2)CC1 | - | - | - | - | -
COc1cc(OC)c(C=Cc2ccncn2)c(OC)c1 | - | - | - | - | ?
COc1cc(OC)c2c(-c3cccc(-c4ccc(OC(F)(F)F)cc4)c3)cc(=O)oc2c1 | - | ? | - | - | ?
COc1ccc(F)cc1S(=O)(=O)Nc1ccc2c(c1)CCCN2C(=O)c1cccs1 | . | ? | . | . | 18µM
CCOC(=O)c1ccc(N2C(=O)c3n[nH]c(C)c3C2c2ccc(O)cc2)cc1 (centres undefined) | - | - | - | - | ?
COc1cc(C(=O)O/N=C2\C=CC(=O)C(C)=C2)cc(OC)c1OC | -72 | 6.5µM | ? | 23µM | 16µM
COc1cccc(NC(=O)CSc2nc3n[nH]c(C)c3c(=N)n2-c2cccc(OC)c2)c1 | -51.0 | 23.1µM | -[9.24 µM] | ? | 20.6µM
CCCc1cc(=O)oc2c3c(cc(OCC(=O)NCc4ccccn4)c12)OC(C)(C)CC3 | ? | 23.1µM | - | - | ?
CCOc1nc(OCC)c2cnn(C)c2n1 | - | - | - | - | -
CCCNC(=O)C1(C)CCCN(CC(=O)c2ccc3c(c2)OCCO3)C1 (centres undefined) | - | - | - | - | -
Cc1cc(Cl)ccc1Oc1nccc(N(C)C)c1C#N | -70 | ? | - | ? | 16µM
COc1cccc(/C=C2\CCC(C3CCCC3)C2=O)c1OC (centres undefined) | - | ? | - | - | ?
COc1ccccc1Nc1nc(C)nc2c1oc1ccccc12 | - | 14.6µM | - | ? | 9.2µM
CCCCCC(=O)N(c1ccc(OCC)cc1)S(=O)(=O)c1ccc2c(c1)n(C)c(=O)n2C | . | 20.6µM | . | . | 16.4µM
O=C(COc1ccc(F)cc1Cl)N(Cc1nnc(-c2ccccc2Cl)o1)C1CC1 | - | - | - | - | 16µM
CC(C)(O)C#Cc1ccc(CN2CCCC(CNC(=O)c3ccco3)C2)cc1 (centres undefined) | - | - | - | - | -
COc1cc(C#Cc2c(-c3cncn3C)n(C)c3ccc(-c4ccc(CN5CCOCC5)cc4)cc23)cc(OC)c1 | - | 5.8µM | ? | ? | 8.2µM
CCCCCC(O)/C=C/C=O (centres undefined) | . | - | . | . | -
CCOC(=O)c1cc(-c2ccccc2)sc1NC(=O)COC | - | - | - | - | -
CCCc1cc(NCC2CCCO2)n2c(nc3ccccc32)c1C#N (centres undefined) | - | 18µM | - | - | 23µM
COc1ccccc1CN(C)C(=O)c1cccc(S(=O)(=O)N2CCCC2)c1 | - | ? | - | - | -
COc1cc(OC)c(OC)cc1CNCCNC(=O)c1nonc1N | - | - | - | - | -
Cc1ccc(-n2c(N)c(C#N)c(-c3ccc(Cl)cc3)c(C#N)c2=O)cc1 | - | ? | - | - | -
SMILES | IL-1B inflam inh | TDP1 cell CPT | HT1080 IDH1KD tx | HT1080-NT tox | TDP1 cell noCPT
CC1CCN(C(=O)c2ccc(N3C(=O)C4CCC(C)CC4C3=O)cc2)CC1 (centres undefined) | . | - | - | - | -
COc1ccc(-c2nc3n(n2)C(c2ccccc2F)C(C(=O)Nc2cccnc2)=C(C)N3)cc1OC (centres undefined) | . | ? | . | . | -
Cc1ccc2c(COC(=O)C34CC5CC(CC(C5)C3)C4)cc(=O)oc2c1 | - | ? | - | - | ?
C[C@H](CO)N1C[C@H](C)[C@@H](CN(C)C(=O)Nc2ccccc2)Oc2ncc(-c3ccc(C#N)cc3)cc2C1=O | - | - | - | - | -
COc1cc(C(=O)NCCCCCCNC(=O)c2cc(OC)c(OC)c(OC)c2)cc(OC)c1OC | - | - | - | - | -
S=c1[nH]cnc2scc(-c3ccccc3)c12 | - | ? | - | - | 23µM
CC1CCN(C(=O)COc2cccc3c2CCN(C)C3=O)CC1 | - | - | - | - | -
CCCCc1c(C)c2ccc(OCC(C)=O)cc2oc1=O | - | - | - | - | ?
CCOC(=O)c1sc(NC(=O)c2cc3n(n2)C(C(F)(F)F)CC(c2cccs2)N3)c(C(=O)OCC)c1C (centres undefined) | - | ? | - | - | 13µM
N=C(N)SCCc1ccc(OCc2ccc([N+](=O)[O-])cc2)cc1 | . | 8.41µM | . | . | ?
COc1ccccc1C(=O)C1CCCN(C(=O)CCC(=O)c2ccccc2)C1 (centres undefined) | - | 10µM | - | - | 29µM
CC(C)CCNC(=O)c1cccc(C(=O)NCCC(C)C)c1 | - | ? | - | - | ?
O=C(NCc1cccc(C(F)(F)F)c1)C1CC(c2ccccc2F)=NO1 (centres undefined) | - | ? | ? | ? | 29µM
COc1ccc(OCc2cc(C(=O)NCCN3CCCc4ccccc43)no2)c(Cl)c1 | - | 14.6µM | - | - | 18.4µM
O=C1[C@@H](Oc2ccccc2)[C@@H](c2ccncc2)N1c1ccccc1 | - | ? | 21µM | ? | 18µM
CS(=O)(=O)N(CC(=O)NCc1ccccc1Cl)C1CCCCC1 | - | - | - | - | ?
CNC(=S)N(Cc1ccc(OC)cc1)C1CC(=O)N(c2ccc(Cl)cc2)C1=O (centres undefined) | - | 16µM | - | - | 18µM
COCC(=O)Nc1ccc2c(c1)[C@@H]1C[C@H](CC(=O)NCc3cccc(F)c3)O[C@@H](CO)[C@@H]1O2 | - | - | - | - | -
Cc1ccc(-c2noc(CSc3nnc(C)n3-c3ccc(F)cc3)n2)cc1 | . | - | . | . | -
Cc1ccc(C(=O)N2CCN(c3ncnc4c(C)csc34)CC2)cc1 | ? | ? | - | - | 16µM
CCCCNC(=O)C1(C)CCCCN1C(=O)c1cccs1 (centres undefined) | - | ? | - | - | -
FC(F)(F)c1cccc(NC(=S)NC2CCCC2)c1 | - | ? | - | - | ?
COc1ccccc1CNC(=O)COC(=O)c1cccc(S(=O)(=O)N2CCCC2)c1 | - | - | - | - | -
Cc1ccc(C(=O)N/C(=C\c2sccc2C)C(=O)NCc2ccco2)cc1 | - | - | - | - | -
C=Cc1cccc(NC(=O)c2ccc(NC(=O)c3ccco3)cc2)c1 | - | 15µM | - | - | 6.5µM
CCc1cc(C(=O)Nc2nc(-c3ccccn3)cs2)sc1C | - | 4.6µM | ? | - | 2.9µM
O=C(O)c1ccc(NC2=C/C(=N/S(=O)(=O)c3ccccc3)c3ccccc3C2=O)cc1 | -97 | 2.6µM | 5.8µM | 4.1µM | 3.7µM
